About 83,000 compounds went through this panel and 20% of them were active in at least one assay; those are over-represented in the sample as a whole.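 Cells were grown in 96-well plates and exposed to the test compound at a single concentration for 48 hours; results are reported as percent growth, with values below 10 considered active.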 Activity calls are given as the source filed them.
Legend:
Assay in all cases: NCI-60 one-dose screen, 48 h (100 = growth as untreated, 0 = no growth, -100 = all killed)
Details in all cases: 10 µM unless noted
[1] = system: HT29 colon
[2] = system: SNB-75 CNS
[3] = system: SNB-19 CNS
[4] = system: U251 CNS
[5] = system: PC-3 prostate
[6] = system: UACC-62 melanoma
[7] = system: LOX IMVI melanoma
[8] = system: SK-MEL-28 melanoma
[9] = system: SK-MEL-2 melanoma
[10] = system: EKVX NSCLC
[11] = system: SN12C renal
[12] = system: UO-31 renal
[13] = system: TK-10 renal
[14] = system: ACHN renal
[15] = system: CAKI-1 renal
[16] = system: A498 renal
[17] = system: CCRF-CEM leukemia
[18] = system: MOLT-4 leukemia
[19] = system: SR leukemia

Measured: growth

COc1ccc(/C=C2\COc3ccc(O)c(O)c3C2=O)cc1OC
inactive: [2] 42.1% | [3] 22.4% | [5] 11.7% | [8] 57.2% | [9] 76% | [10] 42.2% | [15] 11.1% | [16] 105%
active: [1] 8.1% | [4] 5.85% | [6] -29.4% | [7] -68% | [11] -67.7% | [12] -87.9% | [13] 5.44% | [14] -56.3% | [17] -13.9% | [18] -21.5% | [19] -1.26%

COC1CC2CCC(C)C(O)(O2)C(=O)C(=O)N2CCCCC2C(=O)OC(C(C)CC2CCC(O)C(OC)C2)CC(=O)C(C)C=C(C)C(O)C(OC)C(=O)C(C)CC(C)/C=C/C=C/C=C1C (stereo not drawn)
inactive: [1] 43.7% | [2] 13.5% | [3] 38.1% | [4] 35.8% | [5] 31.3% | [6] 36.5% | [7] 39% | [8] 54.1% | [9] 35.9% | [10] 30.3% | [11] 48.2% | [12] 21.5% | [13] 49.7% | [14] 40.3% | [17] 37.9% | [18] 21.4%
active: [16] -5.92%

OCCOc1c(Cl)cc(Cl)cc1Cl
inactive: [1] 110% | [2] 62.2% | [3] 94.2% | [4] 103% | [5] 101% | [6] 94.6% | [7] 100% | [8] 96.8% | [9] 126% | [10] 106% | [11] 89.8% | [12] 87.8% | [13] 113% | [14] 99.3% | [15] 93.8% | [16] 70.7% | [17] 113% | [18] 111%

Clc1cc(Cl)c(OCC#CI)cc1Cl
active: [7] -56% | [14] 2.93%
inactive: [1] 10.4% | [2] 87.6% | [3] 108% | [4] 78.9% | [5] 75.6% | [6] 62.8% | [8] 17.2% | [9] 75.8% | [10] 98.8% | [11] 53.7% | [12] 38.4% | [13] 69.8% | [15] 15.7% | [16] 119% | [17] 27.8% | [18] 41.5% | [19] 11.4%

O=C(OC[C@H]1O[C@H](OC(=O)c2cc(O)c(O)c(OC(=O)c3cc(O)c(O)c(O)c3)c2)[C@H](OC(=O)c2cc(O)c(O)c(OC(=O)c3cc(O)c(O)c(O)c3)c2)[C@@H](OC(=O)c2cc(O)c(O)c(OC(=O)c3cc(O)c(O)c(O)c3)c2)[C@@H]1OC(=O)c1cc(O)c(O)c(OC(=O)c2cc(O)c(O)c(O)c2)c1)c1cc(O)c(O)c(OC(=O)c2cc(O)c(O)c(O)c2)c1
active: [7] 7.17%
inactive: [1] 33.5% | [2] 53.6% | [3] 36.6% | [4] 22.3% | [5] 38% | [6] 10.6% | [8] 78.6% | [9] 80.4% | [10] 37.4% | [11] 31.6% | [12] 22.1% | [13] 43.4% | [14] 24.6% | [15] 19.6% | [16] 35.6% | [17] 24% | [18] 26.3%

NC(=O)c1ncn([C@@H]2O[C@H](CO)[C@@H](O)[C@H]2O)n1
inactive: [1] 52.5% | [2] 92.2% | [3] 96.2% | [4] 94.7% | [5] 86% | [6] 104% | [7] 84.2% | [8] 115% | [9] 103% | [10] 96.9% | [11] 89.3% | [12] 73.5% | [14] 83.1% | [15] 85.4% | [16] 110% | [17] 76.9% | [18] 72.3%

COC(=O)[C@]1(CCSC)N[C@H](c2cn(-c3ccccc3)nc2C)[C@@H]2C(=O)N(c3ccc(C)cc3)C(=O)[C@@H]21
inactive: [1] 99.7% | [2] 93.3% | [3] 97.8% | [4] 95.7% | [5] 98.1% | [6] 102% | [7] 97.9% | [8] 109% | [10] 106% | [11] 101% | [12] 77.5% | [13] 104% | [14] 90.7% | [15] 93.9% | [16] 77.2%

Nc1nc(N)c([N+](=O)[O-])c(=O)[nH]1
inactive: [1] 98.6% | [2] 106% | [3] 108% | [4] 102% | [5] 94.5% | [6] 105% | [7] 105% | [8] 107% | [9] 84.2% | [10] 121% | [11] 105% | [12] 80.8% | [13] 94.6% | [14] 98.7% | [15] 104% | [16] 97.9% | [17] 93.1% | [18] 111% | [19] 106%

CCC1=C(c2ccc(OC)cc2)C(C)Oc2cc(OC(C)=O)ccc21 (stereo not drawn)
inactive: [1] 102% | [2] 71.9% | [3] 88.6% | [5] 68.3% | [6] 74% | [7] 90.6% | [8] 93.7% | [9] 89.7% | [10] 75% | [11] 90.4% | [12] 88.6% | [13] 98.6% | [14] 88% | [15] 74.9% | [16] 90.7% | [17] 63.5% | [18] 76.7% | [19] 53%
active: [4] -0.227%

CCCCN(CCCC)CCCOC(=O)c1ccc(N)cc1
inactive: [1] 31.4% | [2] 39.1% | [3] 88.7% | [4] 58.5% | [5] 97.1% | [6] 92.3% | [7] 64.2% | [8] 57.5% | [9] 85.1% | [10] 94.3% | [11] 82% | [12] 81.2% | [13] 103% | [14] 91.9% | [15] 90.5% | [16] 104% | [17] 96.8% | [18] 93.2%

COc1cccc(/C=C2\COc3ccc(O)c(O)c3C2=O)c1OC
active: [6] 8.54% | [7] -72.6% | [11] -62.7% | [12] -94.7% | [14] -60.1% | [17] 3.28% | [18] -12.8% | [19] -8.94%
inactive: [1] 21.6% | [2] 21.8% | [3] 31.6% | [4] 10.9% | [5] 19.5% | [8] 47% | [9] 97.3% | [10] 70.4% | [13] 11.7% | [15] 22.6% | [16] 80.3%

CC(C)c1nc(N(C)S(C)(=O)=O)nc(-c2ccc(F)cc2)c1/C=C/[C@@H](O)C[C@@H](O)CC(=O)O
inactive: [1] 104% | [2] 107% | [3] 115% | [4] 61.7% | [5] 69.3% | [6] 102% | [7] 81.3% | [8] 107% | [9] 97.8% | [10] 91.2% | [11] 96.2% | [12] 75% | [13] 107% | [14] 97.1% | [15] 97.6% | [16] 56.2% | [18] 109%

C[C@@H]1CC[C@H]2[C@@H](C)C(O)O[C@@H]3O[C@]4(C)CC[C@@H]1[C@]32OO4 (stereo partly drawn)
inactive: [1] 17.7% | [2] 52.5% | [3] 57.7% | [4] 25.5% | [5] 15.1% | [6] 31% | [7] 11.7% | [8] 78% | [9] 27% | [10] 29.9% | [11] 23.6% | [13] 27.3% | [15] 22.9% | [16] 68.2% | [17] 28.5% | [18] 33.8%
active: [12] 1.61%

CC12CCCCC1C(C(N)=O)C(=O)O2 (stereo not drawn)
inactive: [1] 112% | [2] 96.1% | [3] 100% | [4] 104% | [5] 101% | [6] 98.8% | [7] 96.4% | [8] 105% | [9] 104% | [10] 123% | [11] 97.9% | [12] 93.9% | [13] 100% | [15] 104% | [16] 124% | [17] 102% | [18] 98.1% | [19] 94.6%

CCOC(=O)C1=C(COCCN)NC(C)=C(C(=O)OC)C1c1ccccc1Cl (stereo not drawn)
inactive: [1] 11.4% | [2] 72.3% | [3] 102% | [4] 52.8% | [5] 66.9% | [6] 60.5% | [7] 32.3% | [8] 75.9% | [9] 90.2% | [11] 75.9% | [12] 45.4% | [13] 67.8% | [14] 43.8% | [15] 64.5% | [16] 62.4% | [17] 66.2% | [18] 67%

COc1cc(/C=C2\COc3ccc(O)cc3C2=O)cc(OC)c1
inactive: [1] 12% | [2] 87% | [3] 50.5% | [4] 30.1% | [5] 53.8% | [6] 62.6% | [8] 94.4% | [9] 101% | [10] 94.8% | [11] 21.7% | [12] 63.1% | [13] 93.6% | [14] 48.9% | [15] 68.4% | [16] 101% | [18] 31.3%
active: [7] -65.5% | [17] -0.953% | [19] 3.36%

CN(CCOc1ccc(CC2SC(=O)NC2=O)cc1)c1ccccn1 (stereo not drawn)
inactive: [1] 117% | [2] 96.3% | [3] 105% | [4] 90.7% | [5] 105% | [6] 93.1% | [7] 92.8% | [8] 111% | [9] 117% | [10] 101% | [11] 88.2% | [12] 72.1% | [13] 103% | [14] 84.9% | [15] 96.3% | [16] 110% | [18] 119%
